From PubChem
MEKK2wt PB1 HTS = raises or lowers MEK5 binding to wildtype human MEKK2 PB1 domain. binding response (% of control), % at 10 µM. 290,000 tested, 1.1% active. bead flow cytometry, Alexa488-MEK5 binding to MEKK2 WT; actives lie on both sides; in the data active = binding response below about 67% or above about 130%
MEKK2mut PB1 HTS = signal of MEK5 binding to mutant human MEKK2 PB1 domain; 290,000 tested, 0.35% active; percent response, % at 10 µM; bead flow cytometry, Alexa488-MEK5 binding to MEKK2 mutant; in the data active = percent response above about 24%, passing the limit was not always enough
MEKK3 PB1 HTS = raises or lowers MEK5 binding to the human MEKK3 PB1 domain; 290,000 tested, 1.4% active; binding response (% of control), % at 10 µM; bead-based flow cytometry, Alexa488-MEK5 binding to MEKK3; actives lie on both sides; 0 = blocked by unlabeled MEK5, 100 = vehicle; Q99759; AID 1529;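 active = binding response more than 3 SD above or below the average of its plate-row segment, actives on both sides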;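 also: Alexa488 bead fluorescence after subtracting the streptavidin-only scavenger bead signal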
Target sequence (Q99759 whole entry, looked up, the tested form may be a part): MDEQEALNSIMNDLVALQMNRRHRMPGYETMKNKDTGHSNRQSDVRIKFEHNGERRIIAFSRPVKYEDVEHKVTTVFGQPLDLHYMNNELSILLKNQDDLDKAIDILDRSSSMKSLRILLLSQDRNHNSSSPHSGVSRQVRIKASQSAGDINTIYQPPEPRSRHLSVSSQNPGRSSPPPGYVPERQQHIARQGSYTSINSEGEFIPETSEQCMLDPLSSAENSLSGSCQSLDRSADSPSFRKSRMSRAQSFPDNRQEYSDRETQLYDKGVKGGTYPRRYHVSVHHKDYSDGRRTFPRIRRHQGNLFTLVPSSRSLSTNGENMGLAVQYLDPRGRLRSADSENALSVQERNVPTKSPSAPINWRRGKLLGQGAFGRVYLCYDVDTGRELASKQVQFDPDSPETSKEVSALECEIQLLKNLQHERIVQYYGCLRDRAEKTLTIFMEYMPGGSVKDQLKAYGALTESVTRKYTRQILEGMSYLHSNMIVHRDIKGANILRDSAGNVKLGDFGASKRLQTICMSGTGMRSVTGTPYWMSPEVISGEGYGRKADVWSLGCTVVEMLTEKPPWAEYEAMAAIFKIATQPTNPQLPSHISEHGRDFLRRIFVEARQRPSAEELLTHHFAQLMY
UBC13 inh = inhibitors of human UBC13 polyubiquitin chain formation; TR-FRET; 330,000 tested, 0.47% active; AID 485273; inhibition, % at 20 µM; P61088; in the data active = inhibition above about 45%, passing the limit was not always enough
Rce1 inh = yeast Ras-converting enzyme inhibition | Q03530 | yeast membranes, quenched prenylated peptide cleavage fluorescence | calls only | 290,000 tested, 0.27% active;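 active = fall in fluorescence gain of 50% or more versus controls, with final raw signal at or below 3038400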;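 also: plate controls were neutral control wells for no effect and wells lacking membranes for full effect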
MEKK2wt confirm = raises or lowers MEK5 binding to wildtype human MEKK2, retest; shares compounds with MEKK3 PB1 HTS; bead flow cytometry, Alexa488-MEK5 binding to MEKK2 WT; actives lie on both sides; binding response (% of control), % at 10 µM; 5,900 tested, 2.4% active; AID 1892; in the data active = binding response below about 16% or above about 210%; inactive = in between
MEKK2mut-MEK5 = signal of MEK5 binding to mutant human MEKK2, retest; 5,900 tested, 2% active; shares compounds with MEKK3 PB1 HTS; bead flow cytometry, Alexa488-MEK5 binding to MEKK2 mutant; AID 1893; percent response, % at 10 µM; in the data active = percent response mostly above about 71%, no sharp cut-off; inactive = mostly below about 38%;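 also: higher means compound restores mutant binding toward wildtype level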
MEKK3 confirm = MEKK3-MEK5 PB1 inhibition, single concentration confirmation. binding response (% of control), % at 10 µM. AID 1894. 5,900 tested, 1.8% active. bead flow cytometry, Alexa488-MEK5 binding to MEKK3; hits give low values. shares compounds with MEKK3 PB1 HTS;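 active = binding response below 72% of control, or above a set upper limit, though filed actives all read lower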;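 also: 100% = DMSO only wells and 0% = binding blocked by excess unlabeled MEK5; lower values mean stronger disruption of MEK5 binding to MEKK3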
* marks the source's active call; other numbers are inactive results; i = inactive; x = no result shown; [ ] = remark or other dose. Most compounds without a hit are left out; they make up all but 2.5% or so of the library.

SMILES | MEKK2wt PB1 HTS | MEKK2mut PB1 HTS | MEKK3 PB1 HTS | UBC13 inh | Rce1 inh | MEKK2wt confirm | MEKK2mut-MEK5 | MEKK3 confirm
O=C(/C=C/c1ccccc1)NC1CCS(=O)(=O)C1 (stereo unspecified) | 95 | 0 | 72*[inhibitor] | -8 | i | 99 | -5 | 102
Cc1ccc(S(=O)(=O)N2CCOCC2)cc1NC(=O)COC(=O)C1COc2ccccc2O1 (stereo unspecified) | 109 | 0 | 144* | -2 | i | 101 | -2 | 98
CC1(C)C(=O)C2(CCCCC2)C(=O)OC1c1cccn1-c1ccc([N+](=O)[O-])cc1 (stereo unspecified) | 107 | 0 | 133* | -3 | i | 103 | 3 | 101
C=CCN1c2ccccc2[C@]23C[C@@H](C(=O)OC)N(C(C)=O)C2=NC(C(=O)OC)=C(C(=O)OC)[C@H]13 | 104 | 3 | 103 | -5 | i | x | x | x
CC1=CC2=NC(=O)/C(=C\c3cccn3CCOc3ccccc3)C(=N)N2O1 | 110 | 1 | 132* | -15 | x | 100 | -4 | 104
COc1ccc(NC(=S)N2CCCC2)cc1 | 91 | -1 | 59*[inhibitor] | 6 | i | 99 | -5 | 93
Cc1nc(NC(=O)/C=C/c2ccccc2)sc1C(=O)NCCO | 129 | 79* | 139* | -10 | i | 97 | -6 | 98
COc1ccc(NC(=O)/C(C#N)=C/c2cc(C)n(-c3ccc(N4CCOCC4)c([N+](=O)[O-])c3)c2C)cc1 | 102 | 0 | 132* | -18 | i | 102 | 3 | 106
COc1ccccc1CNC(=O)C1CCN(Cc2nc(-c3cccc(Cl)c3)oc2C)CC1 | 134 | 25 | 113 | 10 | i | x | x | x
COc1ccc(-c2cc(C(=O)c3c(N)n(C)c(=O)n(C)c3=O)c3ccccc3n2)cc1OC | 99 | 1 | 104 | -2 | i | x | x | x
CN(CC(=O)Nc1cccc(F)c1)C(=O)CCCc1cccs1 | 100 | 15 | 102 | 11 | i | x | x | x
N#Cc1ccsc1NC(=O)C1CCN(S(=O)(=O)c2cccs2)CC1 | x | x | x | 10 | i | x | x | x
CC(C)CNS(=O)(=O)c1ccc(CCC(=O)N2CCC(C(N)=O)CC2)cc1 | 101 | 3 | 100 | -5 | i | x | x | x
COc1ccc(-c2nn(-c3ccccc3)cc2/C=C/C(=O)OCC(=O)Nc2ccc(C#N)cc2)cc1 | 106 | -1 | 96 | 9 | i | x | x | x
CCc1nc2ccccc2c(C(=O)OCC(=O)NC2CC2)c1C | x | x | x | 12 | x | x | x | x
CCN(CC)S(=O)(=O)c1ccc(-c2cc(C(=O)OC)sc2C(F)(F)F)cc1 | 126 | 23 | 130* | -7 | i | 106 | 2 | 100
CCOC(=O)C1=C(C)C(c2cccc(Oc3ccccc3)c2)NC(=S)N1 (stereo unspecified) | 97 | 0 | 99 | 7 | i | x | x | x
O=C(N/N=C/c1ccccn1)c1cc(-c2cccc3ccccc23)n[nH]1 | 92 | 5 | 89 | -10 | i | x | x | x
CC(C)(C)Nc1nc(Oc2ccc(=O)[nH]n2)nc(N2CCOCC2)n1 | 88 | -2 | 75*[inhibitor] | 4 | i | 104 | 0 | 101
Cn1c(CNc2ccc(Cl)cc2)nc2ccccc21 | 105 | 10 | 106 | -11 | i | x | x | x
O=C(COC(=O)CCc1c[nH]c2ccccc12)NCc1ccc(Cl)cc1 | 2.0*[inhibitor] | -1 | 2.0*[inhibitor] | 11 | i | 101 | -3 | 102
CCOC(=O)C1(Cc2ccccc2)C(=O)N(CCCN(C)C)c2ccccc21 (stereo unspecified) | x | x | x | 3 | i | x | x | x
CCOCCn1c(SC(C)C(C)=O)nc2c1c(=O)[nH]c(=O)n2C (stereo unspecified) | 95 | 0 | 95 | -6 | i | x | x | x
O=c1oc2ccccc2cc1-c1nc2c(s1)CCc1ccccc1-2 | 63*[inhibitor] | -2 | 92 | 32 | i | 72 | -15 | 99
COc1nc(C)nc2c1ccc1ccccc12 | 104 | 2 | 136* | 8 | i | 98 | -4 | 104
SMILES | MEKK2wt PB1 HTS | MEKK2mut PB1 HTS | MEKK3 PB1 HTS | UBC13 inh | Rce1 inh | MEKK2wt confirm | MEKK2mut-MEK5 | MEKK3 confirm
O/N=C/c1cccc[n+]1CCCCCC[n+]1ccccc1/C=N/O | 104 | 2 | 103 | -1 | i | x | x | x
COc1ccc(CCNC(=O)CN(c2ccc(OC)c(OC)c2)S(C)(=O)=O)cc1OC | 119 | 5 | 122* | 1 | i | 100 | 2 | 101
O=C(Nc1ccc(C(=O)N2CCCCC2)cc1)Nc1cccc(Cl)c1 | 108 | 7 | 107 | 10 | i | x | x | x
CC(=O)Nc1cccc(C(=O)N2CCN(Cc3ccccc3)CC2)c1 | -1.0*[inhibitor] | -21 | -1.0*[inhibitor] | 4 | i | 107 | 3 | 105
Cc1ccc(CSc2nnc3ccc(-c4ccncc4)nn23)cc1 | 74 | -30 | 63*[inhibitor] | -5 | i | 101 | 3 | 97
CN1CCN(NC(=O)C2CC2)CC1 | 104 | 0 | 142* | -2 | i | 106 | -3 | 103
Cc1oc2ccc(NS(=O)(=O)c3ccccc3)cc2c1C(=O)Nc1ccccc1 | 94 | -1 | 129* | 7 | i | 100 | 0 | 105
c1ccc(-c2cn3nc(-c4ccccc4)c(-c4ccccc4)nc3n2)cc1 | 63*[inhibitor] | -5 | 107 | 5 | i | 61 | -20 | 93
Cc1ccc(NC(=O)c2snc3ccc(Cl)cc23)cc1C | 102 | -1 | 131* | 6 | i | 100 | -3 | 98
Cc1cc(=O)n2c3ccccc3n(CC(O)CN3CCN(CCO)CC3)c2c1C#N (stereo unspecified) | 99 | 2 | 101 | 8 | i | x | x | x
